# Measurements published in PubChem BioAssay (NCATS).
# Inconclusive results are not listed. Active and inactive are the calls of the source. Calls follow the shape of the dose curve; as a rule, active = well fitted curve in the direction sought with a large enough effect; inconclusive = small, poorly fitted or top-dose-only effect, or another doubt; inactive = no such curve, though single readings can be large; an effect the other way counts as inactive or inconclusive.
# Assays:
# [1] = qHTS of pediatric cancer cell lines to identify multiple opportunities for drug repurposing: Confirmatory screen for DAOY cells (AID 1347114); also: potency is read from the fitted curve at half-maximal effect; nearly all actives have a fitted effect of over 65% in size
# Procedure, shortened: (§1)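 Viability measured as metabolically active cells via CellTiter-Glo luminescence following 48 hours of compound exposure, 11-point dilutions in confirmatory testing. 500-1,000 cells/well plated 5 hours before dosing; controls were DMSO and 2.3 µM bortezomib.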
# [2] = qHTS of pediatric cancer cell lines to identify multiple opportunities for drug repurposing: Confirmatory screen for NB-EBc1 cells (AID 1347115);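 also: cells exposed to compound for 48 h before the viability read; nearly all actives have a fitted effect of over 45% in size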; also: potency is read from the fitted curve at half-maximal effect
# Procedure, shortened: (§2)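 Viability after 48 h compound treatment at 37C, 500-1,000 cells/well, read as ATP luminescence with CellTiter-Glo. Primary screens used 11-point (MIPE, 0.78 nM-46 µM) or 8-point (NPC, 0.59 nM-46 µM) final concentrations; follow-up screens used 11-point dilutions.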
# [3] = qHTS of pediatric cancer cell lines to identify multiple opportunities for drug repurposing: Confirmatory screen for SJ-GBM2 cells (AID 1347116); also: nearly all actives have a fitted effect of over 60% in size; also: potency is read from the fitted curve at half-maximal effect
# Procedure, shortened: as §1
# [4] = qHTS of pediatric cancer cell lines to identify multiple opportunities for drug repurposing: Confirmatory screen for TC32 cells (AID 1347118);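 also: potency is read from the fitted curve at half-maximal effect; cells exposed to compound for 48 h before the read; nearly all actives have a fitted effect of over 65% in size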
# Procedure, shortened: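 Measured quantity: luminescence from CellTiter-Glo, reflecting metabolically active TC32 cells following 48 h of compound. Curves came straight from multi-point titrations, with 8 or 11 points in primary and 11 in confirmatory screening.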
# [5] = qHTS of pediatric cancer cell lines to identify multiple opportunities for drug repurposing: Confirmatory screen for MG 63 (6-TG R) cells (AID 1347119); also: nearly all actives have a fitted effect of over 55% in size; also: potency is read from the fitted curve at half-maximal effect
# Procedure, shortened: as §2
# [6] = qHTS of pediatric cancer cell lines to identify multiple opportunities for drug repurposing: Confirmatory screen for control Hh wild type fibroblast cells (AID 1347121); also: nearly all actives have a fitted effect of over 70% in size; also: potency is read from the fitted curve at half-maximal effect
# Procedure, shortened: as §2
# [7] = qHTS of pediatric cancer cell lines to identify multiple opportunities for drug repurposing: Confirmatory screen for RD cells (AID 1347124);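 also: cells exposed to compound for 48 h before viability readout; nearly all actives have a fitted effect of over 65% in size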; also: potency is read from the fitted curve at half-maximal effect
# Procedure, shortened: as §2
# [8] = qHTS of pediatric cancer cell lines to identify multiple opportunities for drug repurposing: Confirmatory screen for Rh18 cells (AID 1347125); also: nearly all actives have a fitted effect of over 55% in size; also: potency is read from the fitted curve at half-maximal effect
# Procedure, shortened: as §2
# [9] = qHTS of pediatric cancer cell lines to identify multiple opportunities for drug repurposing: Confirmatory screen for Saos-2 cells (AID 1347127); also: nearly all actives have a fitted effect of over 60% in size; also: potency is read from the fitted curve at half-maximal effect
# Procedure, shortened: as §2
# [10] = qHTS of pediatric cancer cell lines to identify multiple opportunities for drug repurposing: Confirmatory screen for SK-N-SH cells (AID 1347129);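 also: cells exposed to compound for 48 h before viability read; nearly all actives have a fitted effect of over 60% in size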; also: potency is read from the fitted curve at half-maximal effect
# Procedure, shortened: as §2
# [11] = system: Zika virus NS2B-NS3 protease; assay: Primary screen GU AMC qHTS for Zika virus inhibitors (AID 1347154); also: nearly all actives have a fitted effect of over 70% in size
# Procedure, shortened: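 Unlinked Zika NS2B hydrophilic domain–NS3 protease complex at 25 nM in 10 mM Tris-HCl pH 8.0, 0.01% Tween 20, with an AMC peptide substrate. Fluorescence change (340/450 nm) over 15 min at room temperature, normalized to controls, fitted to 4-parameter Hill.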
# [12] = qHTS of pediatric cancer cell lines to identify multiple opportunities for drug repurposing: Confirmatory screen for BT-37 cells (AID 1347117); conditions: BT-37 pediatric cancer cells, viability; activity change, negative = cytotoxic: at 45.9 µM (top of the series); also: nearly all actives have a fitted effect of over 55% in size; also: potency is read from the fitted curve at half-maximal effect
# Procedure, shortened: as §2
# [13] = qHTS of pediatric cancer cell lines to identify multiple opportunities for drug repurposing: Confirmatory screen for U-2 OS cells (AID 1347122); also: nearly all actives have a fitted effect of over 65% in size; also: potency is read from the fitted curve at half-maximal effect
# Procedure, shortened: as §2
# [14] = qHTS of pediatric cancer cell lines to identify multiple opportunities for drug repurposing: Confirmatory screen for Rh41 cells (AID 1347123);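 also: potency is read from the fitted curve at half-maximal effect; 48 h compound exposure; nearly all actives have a fitted effect of over 60% in size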
# Procedure, shortened: as §2
# [15] = qHTS of pediatric cancer cell lines to identify multiple opportunities for drug repurposing: Confirmatory screen for Rh30 cells (AID 1347126); also: nearly all actives have a fitted effect of over 55% in size; also: potency is read from the fitted curve at half-maximal effect
# Procedure, shortened: as §2
# [16] = qHTS of pediatric cancer cell lines to identify multiple opportunities for drug repurposing: Confirmatory screen for OHS-50 cells (AID 1347128)
# Procedure, shortened: as §2
SMILES,Potency [1],Potency [2],Potency [3],Potency [4],Potency [5],Potency [6],Potency [7],Potency [8],Potency [9],Potency [10],Potency [11],Potency [12],Potency [13],Potency [14],Potency [15],Potency [16]
C=CC(=O)Nc1cccc(Nc2nc(NC3CCC(N(C)C)CC3)nc3c2ncn3C(C)C)c1 (stereo unspecified),3.29 µM (active),7.37 µM (active),4.65 µM (active),0.657 µM (active),3.69 µM (active),inactive,0.737 µM (active),0.657 µM (active),1.65 µM (active),2.96 µM (active),inactive,–,–,–,–,–
C[C@@]12C(=O)OC(=O)[C@@]1(C)C1CCC2O1,2.61 µM (active),–,6.57 µM (active),3.69 µM (active),1.47 µM (active),–,4.14 µM (active),2.93 µM (active),2.61 µM (active),–,inactive,2.08 µM (active),1.85 µM (active),1.85 µM (active),3.29 µM (active),–
COc1ccc(Nc2cc(-c3cnc(N)nc3)nc(N3CCOCC3)n2)cn1,–,–,2.61 µM (active),3.69 µM (active),1.31 µM (active),–,2.61 µM (active),11.7 µM (active),3.29 µM (active),5.9 µM (active),inactive,10.4 µM (active),–,4.14 µM (active),–,–
CC(C)C[C@H](NC(=O)[C@@H](NC(=O)c1cccc(-c2ccccc2)n1)[C@@H](C)O)B(O)O,–,–,0.0465 µM (active),0.0585 µM (active),0.0165 µM (active),20.8 µM (active),0.0522 µM (active),0.0827 µM (active),0.414 µM (active),0.059 µM (active),inactive,–,0.0369 µM (active),0.0737 µM (active),3.29 µM (active),0.131 µM (active)
Cc1ncc(-c2ccnc(Nc3ccc(S(C)(=O)=O)cc3)n2)n1C(C)C,–,–,2.61 µM (active),4.65 µM (active),inactive,inactive,5.22 µM (active),–,3.69 µM (active),–,–,3.29 µM (active),3.29 µM (active),2.93 µM (active),–,–
COC[C@H](NC(=O)c1cnc(C)s1)C(=O)N[C@@H](COC)C(=O)N[C@@H](Cc1ccccc1)C(=O)[C@@]1(C)CO1,–,0.208 µM (active),0.131 µM (active),0.165 µM (active),0.0928 µM (active),inactive,0.0827 µM (active),0.208 µM (active),–,–,inactive,–,0.329 µM (active),–,0.737 µM (active),–
C=CC(=O)Nc1ccc2ncnc(Nc3ccc(OCc4cccc(F)c4)c(Cl)c3)c2c1,–,20.8 µM (active),2.61 µM (active),7.37 µM (active),8.27 µM (active),–,1.47 µM (active),16.5 µM (active),7.37 µM (active),16.6 µM (active),inactive,–,–,0.465 µM (active),–,–
CNC(=O)c1ccc(Nc2cc(Nc3ccccc3S(=O)(=O)C(C)C)c3cc[nH]c3n2)nc1,–,–,10.4 µM (active),1.85 µM (active),1.04 µM (active),–,9.27 µM (active),18.5 µM (active),5.85 µM (active),–,inactive,6.57 µM (active),–,5.85 µM (active),4.14 µM (active),8.27 µM (active)
CC(=O)SCC(Cc1ccccc1)C(=O)NCC(=O)OCc1ccccc1 (stereo unspecified),–,inactive,inactive,–,inactive,inactive,inactive,inactive,inactive,–,inactive,–,–,–,inactive,–
Oc1cc(-c2nc(-c3ccccc3)[nH]c2-c2ccncc2)ccc1Cl,–,–,7.37 µM (active),7.37 µM (active),inactive,–,16.5 µM (active),18.5 µM (active),2.61 µM (active),–,inactive,2.61 µM (active),–,–,1.31 µM (active),–
CO[C@@H]1[C@@H](O)[C@H](O)[C@@H](n2c3c(Cl)cccc3c3c4c(c5c6cccc(Cl)c6[nH]c5c32)C(=O)NC4=O)O[C@@H]1CO,–,–,5.22 µM (active),0.737 µM (active),1.31 µM (active),–,–,6.57 µM (active),–,2.64 µM (active),inactive,0.827 µM (active),–,5.85 µM (active),inactive,2.61 µM (active)
Cc1ccc([N+](=O)[O-])cc1S(=O)(=O)N(C)N=Cc1cnc2ccc(Br)cn12,–,–,0.465 µM (active),0.293 µM (active),–,–,4.65 µM (active),1.31 µM (active),2.33 µM (active),–,inactive,0.329 µM (active),7.37 µM (active),0.329 µM (active),4.65 µM (active),–
Nc1nc2c(c(=O)[nH]1)N(C=O)[C@H](CNc1ccc(C(=O)N[C@@H](CCC(=O)O)C(=O)O)cc1)CN2,–,inactive,inactive,10.4 µM (active),inactive,–,inactive,inactive,inactive,inactive,inactive,inactive,inactive,–,inactive,–
